From PubChem
FGF22 binding – shifts melting point of recombinant human FGF22; Q9HCT0; recombinant FGF22 thermal shift, SYPRO orange fluorescence; percent of sucrose octasulfate shift, DMSO zero; activity (Tm shift, normalised), % at 9.99 µM; 340,000 compounds, 1.5% hits; AID 651658;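 active = mean Tm shift, scaled 0 neutral to 100 positive control, at about 1.3% or above, every replicate too, limit read from the data; inconclusive = no clear call, values can overlap the other calls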
Target sequence (Q9HCT0 whole entry, looked up): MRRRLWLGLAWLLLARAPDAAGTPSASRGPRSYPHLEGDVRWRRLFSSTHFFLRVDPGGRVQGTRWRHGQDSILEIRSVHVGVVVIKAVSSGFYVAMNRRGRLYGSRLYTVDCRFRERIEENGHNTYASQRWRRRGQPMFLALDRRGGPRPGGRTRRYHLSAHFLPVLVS
F508del corr – CFTR F508del correction in bronchial cells | CFBE cells, YFP halide quenching; stimulated with forskolin plus potentiator P3; % fluorescence drop versus neutral controls | activity (quench increase), % at 7.58 µM | 350,000 compounds, 0.36% hits | AID 720511;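 active = mean added fluorescence quench of at least 8% versus neutral control, with both replicates also reaching 8%; inconclusive = only one of the mean or replicate conditions met; inactive = mean below 8% and not both replicates reaching 8%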;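 also: cells transiently co-express mutant CFTR-F508del with the halide-sensitive YFP; corrector assay measuring rescue of mutant channel to the surface after 24 h compound exposure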
Vif imaging – HIV Vif inhibition. HEK293T cells, Vif self-association by quenched fluorescence, imaging, 24 h. inhibition, % at 7.49 µM. 340,000 compounds, 0.35% hits. AID 602346; in the data active = inhibition above about 50%, passing the limit was not always enough; inconclusive = no clear call, values can overlap the other calls; inactive = below about 31%
Hits are given with their value; . = inactive; ? = inconclusive; / = no result given. Rows were chosen to be rich in hits. Some 1.7% of all compounds tested hit in one or more screens of this group.

SMILES	FGF22 binding	F508del corr	Vif imaging
Cc1noc(C)c1S(=O)(=O)Nc1ccc2c(c1)C(=O)N([C@@H](C)CO)C[C@H](C)[C@H](CN(C)S(=O)(=O)c1ccc(F)cc1)OCCCC[C@H](C)O2	.	.	/
C[C@@H]1CN([C@@H](C)CO)C(=O)c2cc(N(C)C)ccc2O[C@H]1CN(C)S(=O)(=O)c1ccc(F)cc1	.	.	/
CC[C@H]1OC(=O)[C@H](C)[C@@H](O[C@H]2C[C@@](C)(OC)[C@@H](O)[C@H](C)O2)[C@H](C)[C@@H](O[C@@H]2O[C@H](C)C[C@H](N(C)C)[C@H]2O)[C@](C)(O)C[C@@H](C)C(=O)[C@H](C)[C@@H](O)[C@]1(C)O	.	9.0	.
Cc1noc(C)c1NC(=O)N(C)C[C@H]1Oc2c(NS(=O)(=O)c3ccccc3)cccc2C(=O)N([C@@H](C)CO)C[C@H]1C	.	.	/
COc1ccc(NC(=O)Nc2ccc3c(c2)C(=O)N([C@H](C)CO)C[C@H](C)[C@@H](CN(C)C(=O)NC2CCCCC2)OCCCC[C@H](C)O3)cc1	.	.	/
O=C(NCCC1=CCCCC1)Nc1ccc2nsnc2c1	42.9	.	.
COC(=O)C1=C(C)N(Cc2ccccc2)C(=NCc2ccccc2)N[C@H]1c1cccc(F)c1	45	.	.
O=C(C[C@@H]1C=C[C@H](NC(=O)c2cccc(F)c2)[C@@H](CO)O1)NCc1ccccc1	.	.	/
C[C@@H]1CN([C@@H](C)CO)C(=O)c2cc(NC(=O)Nc3ccc(C(F)(F)F)cc3)ccc2O[C@H]1CN(C)Cc1ccc(C(=O)O)cc1	.	.	/
O=C(NCc1nnc(SCC(=O)N2CCc3ccccc32)o1)c1ccco1	43	.	.
COc1ccc(/C=N/NC(=O)c2nnn(-c3nonc3N)c2C)cc1OC	.	.	.
Cc1cc(C)c(C)c(S(=O)(=O)NC(C(=O)O)C(C)C)c1C (configuration not stated)	43	.	.
C[C@H](CO)N1C[C@H](C)[C@H](CN(C)Cc2ccc3c(c2)OCO3)OCCCC[C@H](C)Oc2ccc(NC(=O)Cc3ccccc3)cc2C1=O	.	.	/
COc1ccc(S(=O)(=O)Nc2ccc3c(c2)CC(=O)N([C@@H](C)CO)C[C@H](C)[C@H](CN(C)S(=O)(=O)c2ccc(F)cc2)O3)cc1	.	.	/
COc1ccc(-c2oc3ccc(-c4cc(OC)c(OC)c(OC)c4)cc3c2C#Cc2ccccn2)cc1	.	8.8	.
Nc1ccc(O)c(-c2nc3ccccc3s2)c1	/	/	.
COc1cccc(CNC(=O)CCNS(=O)(=O)c2cccc3nsnc23)c1	.	.	.
COc1ccc(OC)c(-c2nn(-c3ccccc3)cc2C(=O)NCC(c2ccco2)N2CCCC2)c1 (configuration not stated)	.	.	54
COc1cc(-c2cnc3c(NC=O)cc(-c4cccc(C(F)(F)F)c4)cn23)cc(OC)c1OC	.	8.7	.
N#C[C@H]1[C@H](c2ccccc2C2=CCCC2)[C@@H](CO)N1C(=O)C1CCOCC1	.	.	/
COc1ccc2c(c1)/C(=C/c1cc(OC)c(OC)c(OC)c1)C(=O)N2	.	13	.
Cc1csc2ncc(C(=O)Nc3ccc(C(F)(F)F)cc3)c(=O)n12	.	.	.
Cc1cccc(NC(=O)CNC(=O)Cn2ncc(Cl)c(Cl)c2=O)c1C	/	/	57
COc1cccc(N=Nc2ccc(O)c3ncccc23)c1	.	.	.
Cc1noc(C)c1S(=O)(=O)N(C)C[C@@H]1Oc2ccc(NS(=O)(=O)c3cn(C)cn3)cc2C(=O)N([C@@H](C)CO)C[C@@H]1C	.	.	/
SMILES	FGF22 binding	F508del corr	Vif imaging
C[C@H](CO)N1C[C@H](C)[C@H](CN(C)C(=O)NC2CCCC2)Oc2cc(C#Cc3ccc(F)cc3)ccc2S1(=O)=O	.	9.7	/
C[C@H](CO)N1C[C@H](C)[C@@H](CN(C)C(=O)NC2CCCC2)Oc2ncc(-c3ccccc3F)cc2C1=O	.	.	/
COc1ccccc1-n1ccn(CC(=O)Nc2ccc(C)cc2Cl)c(=O)c1=O	.	.	.
COc1ccc(S(=O)(=O)N(C)C[C@@H]2Oc3c(NC(=O)c4cc(C)nn4C)cccc3C(=O)N([C@H](C)CO)C[C@@H]2C)cc1	.	.	/
CCN(CC)CCn1c2ccccc2c2nc3ccccc3nc21	.	24.2	.
O=C(c1ccncc1)N1C[C@@H]2[C@H](c3ccccc31)[C@H](CO)N2C(=O)CN1CCOCC1	.	.	/
C[C@H](CO)N1C[C@H](C)[C@@H](CN(C)C(=O)CCC(F)(F)F)OCCCC[C@H](C)Oc2ccc(NC(=O)Nc3ccccc3)cc2C1=O	.	.	/
CO[C@@H]1CN(C)C(=O)c2cc(NS(=O)(=O)c3ccc(Cl)cc3)ccc2OC[C@@H](C)N(C)C[C@H]1C	/	.	/
CC(=O)Nc1ccc(NC(=O)CN(c2ccc([N+](=O)[O-])cc2)S(=O)(=O)c2ccccc2)cc1	.	.	.
O=C(COc1ccc2c(c1)oc(=O)c1ccccc12)N[C@@H](Cc1ccccc1)C(=O)O	.	.	.
CCNC(=O)n1cc(-n2cncn2)c(-c2ccccc2)n1	43.4	.	.
COCC(=O)N1C[C@H](C)[C@@H](OC)CN(C)C(=O)c2ccc(NC(=O)NC(C)C)cc2OC[C@@H]1C	.	.	/
COCCNC(=O)Cc1ccc(F)cc1	.	/	.
CCc1nc2ccccc2c(C(=O)NCc2ccccc2)c1C	43.1	.	.
C[C@@H]1CN([C@@H](C)CO)C(=O)Cc2cc(NS(C)(=O)=O)ccc2O[C@@H]1CN(C)C(=O)Nc1ccc(F)cc1	.	.	/
O=C(NCC(F)(F)F)[C@@H]1[C@@H](CO)[C@@H]2Cn3c(cccc3=O)[C@H]1N2CC1CCOCC1	.	/	/
CCCC(=O)Nc1ccc2c(c1)C(=O)N(C)[C@H]1CC[C@H](CC(=O)NCc3ccccc3Cl)O[C@@H]1CO2	.	.	/
Cc1ccc(C)n1-c1ccc(C(=O)Nc2ccccc2)cc1	43	.	.
O=C1c2ccccc2S(=O)(=O)N1CC(O)COc1ccc(Cl)cc1 (configuration not stated)	/	/	.
CCNC(=O)CC1C(=O)N(c2ccc(F)cc2)C(=O)N1Cc1ccccn1 (configuration not stated)	/	/	.
C[C@@H]1CN([C@@H](C)CO)C(=O)c2cc(NC(=O)C3CCCCC3)ccc2O[C@H]1CN(C)Cc1ccccc1	.	.	/
Nc1ccn(C2CCCCO2)c(=O)n1 (configuration not stated)	.	.	.
CCN(CC)CCC(=O)Nc1cccc2c1C(=O)c1ccccc1C2=O	.	24	/
CCC(=O)N1CC2(C1)[C@H](c1ccc(-c3ccccc3)cc1)[C@@H](CO)N2S(C)(=O)=O	.	.	/
C[C@@H]1CN([C@H](C)CO)C(=O)c2cc(NS(=O)(=O)c3cn(C)cn3)ccc2O[C@@H]1CN(C)CC1CCCCC1	.	.	/
SMILES	FGF22 binding	F508del corr	Vif imaging
CCN(C[C@H]1N[C@@](C)(C(=O)OC)[C@H]2C(=O)N(Cc3ccccc3)C(=O)[C@@H]12)C(=O)COC	.	.	.
COc1ccc(C2CC(c3ccc4ccccc4c3)=NN2C(=O)CNC2CCCCC2)cc1 (configuration not stated)	.	.	.
O=C(Nc1nc2ccccc2[nH]1)C1CCCO1 (configuration not stated)	.	.	.
C[C@@H]1CN([C@@H](C)CO)C(=O)Cc2cc(NS(=O)(=O)c3ccccc3)ccc2O[C@H]1CN(C)S(=O)(=O)c1ccccc1	.	.	/
COCC(=O)N1C[C@@H](C)[C@H](OC)CN(C)C(=O)c2cc(NC(=O)c3ccccc3)ccc2OC[C@H]1C	.	.	/
CCOC(=O)COn1c(=O)c(-c2ccccc2)[n+]([O-])c2ccccc21	.	.	76.1
CCCNC(=O)N1C[C@@H]2[C@H](c3ccccc31)[C@H](CO)N2C(=O)Nc1ccccc1F	.	.	/
